KCNQ2 inh: KCNQ2 (rat) channel inhibition; O88943; CHO-K1 KCNQ2, FluxOR thallium flux, 20 min; active compounds read low; B-score at 10 µM; 1.1% of 310,000 active;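 active means fluorescence ratio B-score at most minus 3 library SDs, with starting brightness B-score within 2 library SDs, cut at about -5.5 in these data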
KCNQ2 enhance: potentiators of rat KCNQ2 potassium channel; B-score at 10 µM; 0.54% of 310,000 active; CHO-K1 KCNQ2, FluxOR thallium flux fluorescence; active compounds read high; O88943; AID 2239;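 active means fluorescence ratio B-score at least 3 SD of library B-scores, with initial fluorescence B-score within 3 of them, cut at about 5.3 in these data; same plate scores as AID 2156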;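 further: B-score of peak minus minimum over baseline fluorescence ratio after K+ and Tl+ stimulus; positive B-score means potentiation of KCNQ2 with more thallium influx and brighter signal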
Kir21 confirm: confirmation of mouse Kir2.1 potassium channel inhibitors | shares compounds with KCNQ2 enhance | Kir2.1-expressing cells, FluxOR thallium flux fluorescence; active compounds read low | Tl flux remaining, % of negative control (active compounds read low), % at 10 µM | 41% of 2,300 active | AID 2032;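 active means Primary-screen hit whose thallium flux fell at least 3 control SD below untreated wells in both duplicates, with normal baseline fluorescence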;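 further: 0% = blank wells without stimulus and 100% = stimulated no-compound controls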
HEK293 ctr: alters thallium flux in parental HEK293 cells, Kir2.1 counter-screen; shares compounds with KCNQ2 enhance; FluxOR thallium flux fluorescence; 0% = unstimulated blank wells; FluxOR signal as % of negative control (100 = no effect), % at 10 µM; 19% of 2,300 active; AID 2105;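 active means dye signal at least 3 control SD above or below untreated wells in both duplicates, raw fluorescence within 3, either direction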;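 further: percent is based on the flux ratio of peak minus minimum fluorescence over baseline F0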
CHO-K1 ctr: counter-screen for KCNQ2 potentiators: effect in parental CHO-K1 cells. 43% of 1,200 active. AID 2282. FluxOR thallium flux fluorescence; zero = vehicle mean+3SD, 100% = vehicle-minus-blank window. activity increase over 3SD of controls, % at 10 µM. shares compounds with KCNQ2 enhance;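 active means signal rise of at least 3 SD above the untreated control mean, in both duplicate wells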;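 further: counter screen of KCNQ2 potentiator hits so any rise reflects channel-independent effects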
KCNQ1 sel pot: tests whether KCNQ2 potentiators also act on human KCNQ1; CHO KCNQ1 stable, FluxOR thallium flux fluorescence; beyond 3SD, as % of vehicle-control signal; AID 2283; 28% of 1,200 active; shares compounds with KCNQ2 enhance; activation over 3SD threshold, % at 10 µM;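 active means fluorescence ratio rise of at least 3 SD of vehicle wells above their mean, in both replicate wells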;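 further: 0% = vehicle mean plus 3 SD and 100% = vehicle minus unstimulated blank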
Target sequence (P51787 whole entry, looked up): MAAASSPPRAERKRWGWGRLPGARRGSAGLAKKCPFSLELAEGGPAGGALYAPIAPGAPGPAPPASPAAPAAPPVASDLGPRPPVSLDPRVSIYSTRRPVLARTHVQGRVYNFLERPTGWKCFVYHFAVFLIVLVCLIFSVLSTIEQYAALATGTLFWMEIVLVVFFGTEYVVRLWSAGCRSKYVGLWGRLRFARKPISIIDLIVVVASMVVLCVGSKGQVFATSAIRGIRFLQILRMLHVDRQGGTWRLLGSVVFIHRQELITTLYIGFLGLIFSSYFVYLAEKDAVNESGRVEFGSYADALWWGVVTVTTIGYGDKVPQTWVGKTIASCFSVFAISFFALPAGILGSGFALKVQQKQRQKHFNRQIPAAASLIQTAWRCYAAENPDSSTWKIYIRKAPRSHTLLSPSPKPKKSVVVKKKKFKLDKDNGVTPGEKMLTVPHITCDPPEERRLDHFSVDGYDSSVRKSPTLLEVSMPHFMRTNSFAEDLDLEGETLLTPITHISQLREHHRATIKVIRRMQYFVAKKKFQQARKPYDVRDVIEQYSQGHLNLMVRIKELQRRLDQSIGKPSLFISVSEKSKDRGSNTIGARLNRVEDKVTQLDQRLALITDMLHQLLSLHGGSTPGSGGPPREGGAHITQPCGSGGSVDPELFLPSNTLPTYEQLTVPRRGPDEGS
KCNQ2 pot conf: rat KCNQ2 channel potentiator confirmation | potentiation, less the hit threshold, % at 10 µM | AID 2287 | shares compounds with KCNQ2 enhance | CHO-KCNQ2 cells, FluxOR thallium flux fluorescence | 68% of 1,200 active;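 active means fluorescence ratio rising 3 SD or more over the vehicle control mean in both replicates, plus primary screen hit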;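 further: peak minus minimum thallium fluorescence divided by baseline after K/Tl stimulus; 0% = vehicle mean plus 3 SD and 100% = vehicle minus unstimulated blank difference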
Kir2-1 sel: tests whether KCNQ2 potentiators also affect mouse Kir2.1. shares compounds with KCNQ2 enhance. activity over 3SD threshold, % at 10 µM. HEK293 Kir2.1, FluxOR thallium flux fluorescence. 2% of 1,200 active;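 active means fluorescence ratio rise of at least 3 SD above the vehicle-control mean, seen in both replicates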;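 further: 0% = vehicle mean plus 3 SD and 100% = vehicle minus no-stimulus blank window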
KCNQ2 W236L MoA: rat KCNQ2 W236L mutant potentiation by KCNQ2 potentiators; CHO KCNQ2-W236L, automated patch clamp current; 10% of 940 active; shares compounds with KCNQ2 enhance; current increase over 3SD of negative controls (%), active compounds read high, % at 25 µM;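 active means current increase at least 3 SD of the untreated controls above them in both duplicate recordings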
Starred values were filed as active, the others as inactive; i = inactive; x = no result given. A selection: hits, their analogues and other compounds. The true share with any hit is near 1.6%.

SMILES | KCNQ2 inh | KCNQ2 enhance | Kir21 confirm | HEK293 ctr | others
CCCN(CC(=O)Nc1ccccc1C)C(=O)Cc1coc2cc(C)ccc12 | i | x | x | x
Cc1nn(C)c(C)c1CN(C(=O)C1CCC(=O)N(C2CCCCCC2)C1)C(C)C (stereo not given) | i | 0.89 | x | x
Cc1ccc(N(C)C(=O)N2CCN(S(=O)(=O)c3ccc4ccccc4c3)CC2)cc1 | i | x | x | x
O=C(Nc1scc(-c2ccc(Br)cc2)c1C(=O)O)c1ccccc1F | i | 5.3* | i | 186%* | CHO-K1 ctr=-10;KCNQ1 sel pot=-13;KCNQ2 pot conf=34*;Kir2-1 sel=-28;KCNQ2 W236L MoA=i
O=C(C1=C[C@@H](c2ccc(C(F)(F)F)cc2)C[C@@H](OCc2ccc(CO)cc2)O1)N1CCN(Cc2ccc3c(c2)OCO3)CC1 | i | x | x | x
Cc1ncc(C[n+]2csc(CCOC(=O)CC34CC5CC(CC(C5)C3)C4)c2C)c(N)n1 | i | x | x | x
COc1ccc(CCN(C)Cc2c(O)ccc3ccccc23)cc1OC | i | 0.75 | x | x
Cc1ccc(S(=O)(=O)NC(=NC2CCCCC2)c2ccc(Cl)cc2)cc1 | i | 0.04 | x | x
Cc1ccc(CSCC(=O)N(C)CC(=O)Nc2ccc(Cl)c(Cl)c2)cc1 | i | 3.9 | x | x
C/C(=N\NC(=O)c1cccc(Br)c1)c1ccccn1 | i | 7.7* | i | i | CHO-K1 ctr=-19;KCNQ1 sel pot=-11;KCNQ2 pot conf=-23;Kir2-1 sel=-36
N=c1n(CCN2CCCCC2)c2ccccc2n1CC(O)COc1ccccc1 (stereo not given) | i | x | x | x
Cc1cccc(NC2CCCCC2NS(=O)(=O)c2ccccc2)c1 (stereo not given) | i | x | x | x
COc1ccc2nc(/N=C\N(C)C)sc2c1 | i | x | x | x
CCOC(=O)CSc1[nH]c2cc(OC)ccc2c1[N+](=O)[O-] | i | 0.03 | x | x
CCc1nnc(NS(=O)(=O)c2ccc(N=Cc3c(C)[nH]n(-c4ccc(Cl)cc4)c3=O)cc2)s1 | i | 2.1 | x | x
CN(c1ccc(O)cc1)S(=O)(=O)c1ccc2ccccc2c1 | i | 0.65 | 50%* | i
CCCCCCCn1c2c(c(=N)c3c1CCC3)CCCC2 | i | 1.9 | 28%* | i
COc1ccc(/C=N\NC(=O)COc2ccccc2)c(C(=O)O)c1OC | i | 0.81 | x | x
CC1=CC(C)(C)n2c(O)c(N=N)c3c(C)ccc1c32 | i | 5.3* | i | i | CHO-K1 ctr=54*;KCNQ1 sel pot=-9;KCNQ2 pot conf=-15;Kir2-1 sel=-21
CC(C)(C)c1ccc(Cn2c(=N)n(CC(O)c3ccco3)c3ccccc32)cc1 (stereo not given) | i | x | x | x
CC1(CCc2ccccc2)NC(=O)N(CC(=O)Nc2ccc3c(c2)OCCO3)C1=O (stereo not given) | i | 1.3 | x | x
CN1CCN(C(=O)C2CC(=O)N(c3ccc(Cl)cc3)C2)CC1 (stereo not given) | i | 1.9 | x | x
CC(/C=C1\SC(=S)N(NS(=O)(=O)c2ccccc2)C1=O)=C\c1ccccc1 | i | 12* | i | 260%* | CHO-K1 ctr=0.8*;KCNQ1 sel pot=63*;KCNQ2 pot conf=56*;Kir2-1 sel=-27;KCNQ2 W236L MoA=i
COc1ccc(/C=N/NC(=O)c2nc(-c3ccccc3)cc(-c3ccccc3)n2)cc1OC | i | x | x | x
CCN(CC)CCOC(=O)c1ccc(NC(=S)NC(=O)/C=C/c2ccco2)cc1 | i | x | x | x
SMILES | KCNQ2 inh | KCNQ2 enhance | Kir21 confirm | HEK293 ctr | others
CN(C(=O)CN1CCN(c2ccccc2F)CC1)C1CCCc2ccccc21 (stereo not given) | i | x | x | x
CC(C)c1ccc(OCC(O)CNC(C)c2ccccc2)cc1 (stereo not given) | i | 2.2 | 28%* | i
Cc1cccc(NC(=O)C2CC3CCC2C3)c1C (stereo not given) | i | 6.9* | i | i | CHO-K1 ctr=-23;KCNQ1 sel pot=-14;KCNQ2 pot conf=14*;Kir2-1 sel=-29;KCNQ2 W236L MoA=i
CCOC(=O)C1CCCN(c2c(C(=O)c3ccccc3)cnc3ccccc23)C1 (stereo not given) | i | x | x | x
O=C(COC(=O)C1CCC(=O)N1)Nc1ccccc1Br (stereo not given) | i | 0.74 | x | x
COc1ccc(NC(=S)N2CCc3ccccc32)cc1OC | i | x | x | x
O=C(N/C=C/c1ccccc1)c1ccccc1 | i | x | x | x
COc1ccc(-n2c(-c3ccc(Br)cc3)c[n+]3c2CCc2ccccc2-3)cc1 | i | x | 60%* | 74%*
CCCCC#Cc1ccccc1CC(=O)Nc1ccccc1 | i | 7.1* | i | i | CHO-K1 ctr=99*;KCNQ1 sel pot=-6;KCNQ2 pot conf=9.6*;Kir2-1 sel=-37;KCNQ2 W236L MoA=i
CN1CCN(c2nc(-c3cccnc3)nc3ccccc23)CC1 | i | 1.7 | x | x
Cc1ccc(C(=O)NCC(c2ccco2)N2CCOCC2)cc1 (stereo not given) | i | 1.6 | x | x
CCc1ccc(C(C)NC(=O)/C=C/c2ccc(Br)cc2)cc1 (stereo not given) | i | 8.7* | i | i | CHO-K1 ctr=-15;KCNQ1 sel pot=-15;KCNQ2 pot conf=24*;Kir2-1 sel=-28;KCNQ2 W236L MoA=i
O=S(=O)(c1ccccc1)N1CCC(=NO)CC1 | i | 1.4 | x | x
O=[N+]([O-])c1ccccc1Oc1ccc(Cl)c2cccnc12 | i | 0.23 | x | x
O=C(COc1cccc(NC(=O)c2cccc([N+](=O)[O-])c2)c1)c1ccc(Br)cc1 | i | 8.9* | i | i | CHO-K1 ctr=3.8*;KCNQ1 sel pot=-14;KCNQ2 pot conf=12*;Kir2-1 sel=-32;KCNQ2 W236L MoA=i
O=C(CSc1cccc2cccnc12)Nc1cc(C(=O)O)cc(C(=O)O)c1 | i | x | x | x
CCOC(=O)[C@H]1NN=C(C(=O)OC)[C@@H]1c1ccccc1 | i | 0.06 | x | x
CC(=O)c1ccc(C(=O)N2CCCC(CNC(=O)c3ccccc3Cl)C2)cc1 (stereo not given) | i | x | x | x
COc1ccc(CNCC(O)COc2ccc(C(C)(C)c3ccccc3)cc2)cc1 (stereo not given) | i | x | 41%* | 65%*
CCc1nnc(SCC(=O)Nc2nc(C)c(C(=O)N(C)C)s2)n1CC | i | 0.19 | x | x
CCc1noc(C)c1C(=O)NC1CCCc2c1cnn2-c1ccc(C(C)(C)C)cc1 (stereo not given) | i | x | x | x
CN(C)CCOC(=O)c1ccc(COc2ccccc2Br)o1 | i | 1.3 | x | x
COc1ccc(Br)cc1CN(C)CC(O)COc1ccc(Br)cc1 (stereo not given) | -6.3* | -6.3 | 70%* | i
c1ccc(-c2ccccc2OCCOCCN2CCc3ccccc3C2)cc1 | i | x | 50%* | i
CCCSc1cc(NCCOC(=O)CCC)c([N+](=O)[O-])c2nonc12 | i | x | x | x
